Experimental data published in ChEMBL document CHEMBL3988442, “University of Dundee, Small-Polar-MMV Screening Library” (2021).
For some of these results: Entries with a potency or affinity are not part of this list.

How the values were obtained:
[1] = molecular target: T1, Methionyl-tRNA synthetase, putative (Leishmania donovani (strain BPK282A1)) (UniProt E9BF75); assay: Leishmania donovani Methionine tRNA synthetase (LdMetRS):v7. Dose response assay; type: functional; set-up: conc 80 nM, time 150 minutes
T1 sequence (whole entry): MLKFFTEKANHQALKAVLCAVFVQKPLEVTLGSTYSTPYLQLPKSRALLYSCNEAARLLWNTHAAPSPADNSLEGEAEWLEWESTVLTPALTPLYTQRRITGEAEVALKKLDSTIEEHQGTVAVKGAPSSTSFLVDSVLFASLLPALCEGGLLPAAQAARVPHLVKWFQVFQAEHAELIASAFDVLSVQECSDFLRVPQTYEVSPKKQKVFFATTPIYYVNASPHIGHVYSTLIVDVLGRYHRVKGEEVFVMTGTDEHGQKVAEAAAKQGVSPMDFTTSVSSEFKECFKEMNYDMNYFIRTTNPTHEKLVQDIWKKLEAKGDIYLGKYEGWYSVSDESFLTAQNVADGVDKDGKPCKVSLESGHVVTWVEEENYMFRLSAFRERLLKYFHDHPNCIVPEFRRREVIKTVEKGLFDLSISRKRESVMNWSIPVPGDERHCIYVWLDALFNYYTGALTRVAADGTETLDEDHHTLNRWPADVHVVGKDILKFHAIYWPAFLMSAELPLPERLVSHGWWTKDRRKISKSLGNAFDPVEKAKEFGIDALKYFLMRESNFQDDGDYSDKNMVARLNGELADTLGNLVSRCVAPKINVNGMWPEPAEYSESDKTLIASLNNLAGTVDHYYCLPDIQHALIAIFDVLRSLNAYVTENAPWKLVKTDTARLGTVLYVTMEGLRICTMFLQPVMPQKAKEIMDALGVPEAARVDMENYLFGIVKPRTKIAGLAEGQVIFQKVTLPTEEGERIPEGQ

[2] = molecular target: Protein translocase subunit SecA (Escherichia coli (strain K12)) (UniProt P10408); assay: Assay to Identify E. coli SecA ATPase Inhibitors; type: functional; set-up: scale not given: direction of the effect not stated beside the values; conditions: 30 µM
[3] = molecular target: T2, Ubiquitin-activating enzyme e1, putative (Leishmania donovani (strain BPK282A1)) (UniProt E9BSI1); assay: Leishmania donovani Ubiquitin Activating Enzyme (LdE1); type: functional; set-up: scale not given: direction of the effect not stated beside the values; conditions: 30 µM
T2 sequence (whole entry): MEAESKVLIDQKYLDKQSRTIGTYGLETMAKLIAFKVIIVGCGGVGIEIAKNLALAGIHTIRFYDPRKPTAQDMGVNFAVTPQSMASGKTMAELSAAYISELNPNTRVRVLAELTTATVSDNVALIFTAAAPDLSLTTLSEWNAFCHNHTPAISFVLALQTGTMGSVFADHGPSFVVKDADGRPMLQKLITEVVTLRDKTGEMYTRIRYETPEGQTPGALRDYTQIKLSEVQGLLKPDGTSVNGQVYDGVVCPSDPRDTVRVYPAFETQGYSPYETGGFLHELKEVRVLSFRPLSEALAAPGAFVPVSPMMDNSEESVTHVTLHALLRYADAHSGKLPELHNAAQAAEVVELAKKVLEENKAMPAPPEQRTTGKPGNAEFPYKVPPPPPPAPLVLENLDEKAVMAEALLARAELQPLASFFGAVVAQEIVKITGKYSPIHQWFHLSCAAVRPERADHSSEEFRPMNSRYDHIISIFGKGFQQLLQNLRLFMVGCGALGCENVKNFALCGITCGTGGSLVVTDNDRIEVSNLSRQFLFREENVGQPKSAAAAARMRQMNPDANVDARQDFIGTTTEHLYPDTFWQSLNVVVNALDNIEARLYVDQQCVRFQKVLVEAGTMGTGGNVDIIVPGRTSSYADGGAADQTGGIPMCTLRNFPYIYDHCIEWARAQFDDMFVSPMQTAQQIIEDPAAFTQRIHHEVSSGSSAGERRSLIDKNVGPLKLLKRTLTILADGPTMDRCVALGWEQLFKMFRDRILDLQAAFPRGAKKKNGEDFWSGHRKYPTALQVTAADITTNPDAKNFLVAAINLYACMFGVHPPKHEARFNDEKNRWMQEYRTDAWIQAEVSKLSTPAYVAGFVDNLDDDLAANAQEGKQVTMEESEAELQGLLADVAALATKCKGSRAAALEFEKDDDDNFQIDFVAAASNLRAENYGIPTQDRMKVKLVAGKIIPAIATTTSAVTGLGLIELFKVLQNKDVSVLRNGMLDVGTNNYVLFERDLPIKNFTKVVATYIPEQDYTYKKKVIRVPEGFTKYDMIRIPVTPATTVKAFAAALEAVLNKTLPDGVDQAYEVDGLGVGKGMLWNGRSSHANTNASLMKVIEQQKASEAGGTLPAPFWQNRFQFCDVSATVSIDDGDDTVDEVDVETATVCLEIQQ

[4] = molecular target: AMP-activated protein kinase, AMPK (Homo sapiens) (UniProt P54646+O43741+P54619+Q9UGJ0+Q9Y478+Q13131+Q9UGI9); assay: AMP-dependent Kinase enzyme assay. An in vitro enzyme assay that detects ADP turnover that is directly proportional to AMPK activity. This uses naive AMPK that is activated during the assay with MK-8722; type: functional; set-up: scale not given: direction of the effect not stated beside the values; conditions: 30 µM
[5] = molecular target: Sialic acid-binding Ig-like lectin 9 (Homo sapiens) (UniProt Q9Y336); assay: Hs-Siglec9 ALPHAscreen SOP 20170721; set-up: scale not given: direction of the effect not stated beside the values; conditions: 10 µM
Trypanosoma cruzi = assay: Trypanosoma cruzi phosphomannomutase and mannose-1-phosphate guanylyltransferase assay; type: functional; set-up: scale not given: direction of the effect not stated beside the values; conditions: 10 µM
[6] = molecular target: T3, Arginase-2, mitochondrial (Homo sapiens) (UniProt P78540); assay: in vitro enzyme assay to detect the production of urea directly proportional to the activity of Arginase II; type: functional; set-up: scale not given: in the data most compounds retested in dose-response had high values; conditions: 33.3 µM
T3 sequence (whole entry): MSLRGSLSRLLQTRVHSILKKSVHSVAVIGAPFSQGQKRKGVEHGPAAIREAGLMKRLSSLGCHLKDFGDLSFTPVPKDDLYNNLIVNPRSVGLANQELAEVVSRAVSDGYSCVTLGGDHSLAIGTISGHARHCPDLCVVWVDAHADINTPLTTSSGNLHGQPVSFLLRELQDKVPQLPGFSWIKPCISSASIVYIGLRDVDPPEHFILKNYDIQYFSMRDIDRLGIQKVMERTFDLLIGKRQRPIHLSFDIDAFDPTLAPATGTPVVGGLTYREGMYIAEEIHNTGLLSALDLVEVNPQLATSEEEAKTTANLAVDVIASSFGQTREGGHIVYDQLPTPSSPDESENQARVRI

[7] = molecular target: T4, Proteasome subunit beta (Trypanosoma cruzi) (UniProt O96673); assay: Trypanosoma cruzi proteasome chymotrypsin-like activity (TcProtChymo) assay.; type: functional; set-up: scale not given: in the data most compounds retested in dose-response had high values; conditions: 9.37 µM
T4 sequence (whole entry): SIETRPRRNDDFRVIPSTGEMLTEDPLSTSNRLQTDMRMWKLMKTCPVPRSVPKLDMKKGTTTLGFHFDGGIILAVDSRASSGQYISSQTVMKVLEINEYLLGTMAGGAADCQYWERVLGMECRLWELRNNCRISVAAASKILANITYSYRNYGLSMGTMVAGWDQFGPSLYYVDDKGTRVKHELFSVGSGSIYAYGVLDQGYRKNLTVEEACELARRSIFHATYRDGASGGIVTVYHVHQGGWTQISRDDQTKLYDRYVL

Homo sapiens = species on record: Homo sapiens; assay: To identify inhibition of the IFN signalling (Jak-Stat) pathway via expression of an eGFP reporter gene under the control of an IFN-stimulated response element (ISRE) containing MxA promoter.; type: functional; set-up: scale not given: direction of the effect not stated beside the values; conditions: 30 µM
[8] = molecular target: T5, Tyrosyl-tRNA synthetase, putative (Trypanosoma cruzi (strain CL Brener)) (UniProt Q4DSP6); assay: Trypanosoma cruzi tyrosyl tRNA synthetase (TcYRS) _High Tyrosine SOP; type: functional; set-up: scale not given: in the data most compounds retested in dose-response had high values; conditions: 30 µM
T5 sequence (whole entry): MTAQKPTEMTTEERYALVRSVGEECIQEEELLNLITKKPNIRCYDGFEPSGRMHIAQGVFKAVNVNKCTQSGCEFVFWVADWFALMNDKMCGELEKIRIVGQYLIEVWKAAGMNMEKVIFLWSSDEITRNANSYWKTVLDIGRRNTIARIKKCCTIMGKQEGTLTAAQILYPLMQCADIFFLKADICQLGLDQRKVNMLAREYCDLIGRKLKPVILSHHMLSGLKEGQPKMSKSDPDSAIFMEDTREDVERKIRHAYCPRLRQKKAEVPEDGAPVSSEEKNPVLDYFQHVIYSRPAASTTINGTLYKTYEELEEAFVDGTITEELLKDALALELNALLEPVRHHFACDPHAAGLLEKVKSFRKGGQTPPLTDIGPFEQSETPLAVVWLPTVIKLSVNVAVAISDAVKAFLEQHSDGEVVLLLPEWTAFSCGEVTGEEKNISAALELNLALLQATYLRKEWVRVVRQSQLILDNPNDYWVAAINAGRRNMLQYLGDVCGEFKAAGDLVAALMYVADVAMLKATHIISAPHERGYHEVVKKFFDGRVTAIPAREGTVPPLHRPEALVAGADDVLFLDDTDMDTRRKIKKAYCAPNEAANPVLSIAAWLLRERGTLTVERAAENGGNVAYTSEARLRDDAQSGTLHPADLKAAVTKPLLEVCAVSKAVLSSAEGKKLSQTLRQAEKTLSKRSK

[9] = molecular target: T5, Tyrosyl-tRNA synthetase, putative (Trypanosoma cruzi (strain CL Brener)); assay: Trypanosoma cruzi tyrosyl tRNA synthetase (TcYRS) SOP; type: functional; set-up: scale not given: direction of the effect not stated beside the values; conditions: 30 µM
[10] = molecular target: Chromo domain-containing protein 1 (Saccharomyces cerevisiae (strain ATCC 204508 / S288c) (Baker's yeast)) (UniProt P32657); assay: ScCHD-1 Enzyme Inhibition Assay; type: functional; set-up: scale not given: in the data most compounds retested in dose-response had high values; conditions: 30 µM
Chromo domain-containing protein 1 (Saccharomyces cerevisiae (strain ATCC 204508 / S288c) (Baker's yeast)), sequence (P32657 whole entry, the tested form may be a part): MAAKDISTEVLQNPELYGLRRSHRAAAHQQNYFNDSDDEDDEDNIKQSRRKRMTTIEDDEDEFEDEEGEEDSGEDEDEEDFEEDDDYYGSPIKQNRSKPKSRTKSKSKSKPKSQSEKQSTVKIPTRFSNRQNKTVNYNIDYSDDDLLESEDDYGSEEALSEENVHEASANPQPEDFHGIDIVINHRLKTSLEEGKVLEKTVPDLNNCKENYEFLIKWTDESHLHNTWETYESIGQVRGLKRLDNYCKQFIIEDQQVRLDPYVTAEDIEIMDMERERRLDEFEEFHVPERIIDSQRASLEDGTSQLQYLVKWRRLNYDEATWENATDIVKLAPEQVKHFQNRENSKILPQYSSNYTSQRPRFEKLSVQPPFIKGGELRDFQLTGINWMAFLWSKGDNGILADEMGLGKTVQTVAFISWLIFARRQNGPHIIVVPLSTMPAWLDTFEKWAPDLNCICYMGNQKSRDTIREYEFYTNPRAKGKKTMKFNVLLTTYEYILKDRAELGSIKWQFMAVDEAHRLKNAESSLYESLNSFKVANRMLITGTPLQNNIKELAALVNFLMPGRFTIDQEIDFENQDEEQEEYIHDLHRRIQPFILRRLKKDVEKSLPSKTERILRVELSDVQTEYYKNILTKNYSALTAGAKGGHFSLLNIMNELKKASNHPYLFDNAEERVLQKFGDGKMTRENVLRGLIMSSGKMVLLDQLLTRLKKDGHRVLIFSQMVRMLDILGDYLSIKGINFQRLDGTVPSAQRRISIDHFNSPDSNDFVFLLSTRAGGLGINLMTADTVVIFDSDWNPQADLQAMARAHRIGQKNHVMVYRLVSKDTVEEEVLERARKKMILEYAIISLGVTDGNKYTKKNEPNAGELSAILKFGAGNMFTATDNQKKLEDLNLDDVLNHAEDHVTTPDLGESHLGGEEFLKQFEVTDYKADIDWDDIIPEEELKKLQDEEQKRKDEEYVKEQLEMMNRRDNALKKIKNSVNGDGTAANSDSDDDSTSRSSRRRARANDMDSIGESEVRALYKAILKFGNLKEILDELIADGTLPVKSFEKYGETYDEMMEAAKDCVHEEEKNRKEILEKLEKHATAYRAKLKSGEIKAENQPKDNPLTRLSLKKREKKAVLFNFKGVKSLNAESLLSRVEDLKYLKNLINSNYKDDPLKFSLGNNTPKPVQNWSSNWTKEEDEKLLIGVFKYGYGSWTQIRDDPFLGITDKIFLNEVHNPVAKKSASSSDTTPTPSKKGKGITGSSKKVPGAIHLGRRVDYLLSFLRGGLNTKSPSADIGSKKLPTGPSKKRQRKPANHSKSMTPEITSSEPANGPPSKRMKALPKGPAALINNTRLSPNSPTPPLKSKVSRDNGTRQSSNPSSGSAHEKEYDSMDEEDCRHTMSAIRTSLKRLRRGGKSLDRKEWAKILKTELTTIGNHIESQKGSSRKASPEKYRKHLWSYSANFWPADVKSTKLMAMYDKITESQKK

Sialic acid-binding Ig-like lectin 9 (Homo sapiens), sequence (Q9Y336 whole entry): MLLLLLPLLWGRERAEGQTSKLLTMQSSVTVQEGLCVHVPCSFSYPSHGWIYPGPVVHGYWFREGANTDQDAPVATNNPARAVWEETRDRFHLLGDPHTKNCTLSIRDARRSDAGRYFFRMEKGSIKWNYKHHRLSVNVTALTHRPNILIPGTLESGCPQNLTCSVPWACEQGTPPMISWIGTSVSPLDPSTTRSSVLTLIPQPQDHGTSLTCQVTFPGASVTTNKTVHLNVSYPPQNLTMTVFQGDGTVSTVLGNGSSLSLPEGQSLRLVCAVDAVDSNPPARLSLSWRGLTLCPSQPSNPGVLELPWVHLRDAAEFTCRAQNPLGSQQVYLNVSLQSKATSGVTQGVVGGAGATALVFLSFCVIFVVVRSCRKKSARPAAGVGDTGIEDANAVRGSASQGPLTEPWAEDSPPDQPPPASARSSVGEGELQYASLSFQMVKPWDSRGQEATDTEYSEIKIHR
Protein translocase subunit SecA (Escherichia coli (strain K12)), sequence (P10408 whole entry): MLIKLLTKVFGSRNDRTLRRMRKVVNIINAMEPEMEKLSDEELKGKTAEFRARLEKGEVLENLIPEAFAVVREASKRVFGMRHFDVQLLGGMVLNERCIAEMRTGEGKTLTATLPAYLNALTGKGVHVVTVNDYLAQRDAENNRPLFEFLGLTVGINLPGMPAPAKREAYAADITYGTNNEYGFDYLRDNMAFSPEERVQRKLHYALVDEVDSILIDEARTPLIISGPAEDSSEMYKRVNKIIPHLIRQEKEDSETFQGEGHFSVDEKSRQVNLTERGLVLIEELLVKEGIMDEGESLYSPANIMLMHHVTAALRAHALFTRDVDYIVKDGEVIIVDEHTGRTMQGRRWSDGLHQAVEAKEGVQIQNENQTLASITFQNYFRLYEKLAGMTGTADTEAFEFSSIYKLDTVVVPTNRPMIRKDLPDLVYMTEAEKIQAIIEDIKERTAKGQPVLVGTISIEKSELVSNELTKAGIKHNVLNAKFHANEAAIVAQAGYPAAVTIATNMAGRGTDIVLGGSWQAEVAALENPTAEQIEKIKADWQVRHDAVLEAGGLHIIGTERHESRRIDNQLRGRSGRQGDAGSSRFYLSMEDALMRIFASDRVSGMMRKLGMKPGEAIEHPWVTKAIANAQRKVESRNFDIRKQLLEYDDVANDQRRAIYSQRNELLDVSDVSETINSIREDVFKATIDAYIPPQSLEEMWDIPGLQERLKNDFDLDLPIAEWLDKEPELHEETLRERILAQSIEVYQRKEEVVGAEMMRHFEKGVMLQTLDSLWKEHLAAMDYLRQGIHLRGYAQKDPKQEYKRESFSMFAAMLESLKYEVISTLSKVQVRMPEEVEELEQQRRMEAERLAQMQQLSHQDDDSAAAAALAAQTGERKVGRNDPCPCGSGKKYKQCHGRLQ

Cc1cccnc1NC(=O)NCc1ccc(N2CCNC(=O)C2)cc1 was tested, and the PXC50 ([1]; BOTTOM 2.91901785, HILLSLOPE 1.51189845, MAX_EFFECT 82.83828383, TOP 100.0) was 4.39, the PXC50 ([1]; BOTTOM 3.848291916, HILLSLOPE 1.411514836, MAX_EFFECT 84.7826087, TOP 100.0) was 4.45 and the PXC50 ([1]; BOTTOM 5.032769966, HILLSLOPE 1.524648586, MAX_EFFECT 89.96415771, TOP 100.0) was 4.48. For the same compound, the PXC50 ([1]; MAX_EFFECT 2.073365231) was < 4, the PXC50 ([1]; MAX_EFFECT 2.495201536) was < 4 and the Percent Effect [2] was -3.51%. The Percent Effect [3] was 15.6%, the Percent Effect [4] was 9.04% and the Percent Effect [5] was 11.4%. The Percent Effect (Trypanosoma cruzi) was 1.5%, the Percent Effect [6] was -2.13% and the Percent Effect [7] was 8.78%. For the same compound, the Percent Effect (Homo sapiens) was 5.74%, the Percent Effect [8] was 41.8% and the Percent Effect [9] was 34.1%. The Percent Effect [10] was -8.16%.
